Measured values from PubChem BioAssay AID2540 (Sanford-Burnham Center for Chemical Genomics, 2010).
Out of some 330,000 compounds screened, about 4,100 (1.2%) were called active. This is one part of a sample in which actives are shown more often than they occur. Unmarked numbers belong to inactive results. Rule as the data show it: active = inhibition above about 50%; inactive = the rest.

The compounds below were run against Sentrin-specific protease 8 (Homo sapiens) (UniProt Q96LD8) (assay: blockers of human SENP8 peptidase activity – biochemical, luminescence, primary screen (AID 2540)). Conditions: purified SENP8, Z-RLRGG-aminoluciferin cleavage, at 10 µM, active compounds read high.
Sequence of Sentrin-specific protease 8 (Homo sapiens) (Q96LD8 whole entry, looked up): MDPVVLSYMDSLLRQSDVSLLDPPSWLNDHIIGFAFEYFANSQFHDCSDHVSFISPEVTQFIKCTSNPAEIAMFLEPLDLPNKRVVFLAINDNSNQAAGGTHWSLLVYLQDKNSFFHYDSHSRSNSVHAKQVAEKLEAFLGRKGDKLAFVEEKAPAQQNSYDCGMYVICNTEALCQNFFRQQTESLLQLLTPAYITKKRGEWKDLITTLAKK
CC12CCC(C(=O)N(CCC#N)CCC#N)(CC1=O)C2(C)C (stereo not given) showed an inhibition of -1.58%.
CC(C)C(=O)Nc1nnc(SCC(=O)N2C(C)CCCC2C)s1 (stereo not given) gave an inhibition of -3.68%.
In the case of COc1ccc(CNc2c(CO)cnc3c2cnn3C)cc1, the inhibition is reported as 3.66%.
CC1(C)C2CC=C(/C=N/NC(=O)c3ccc(Cl)cc3)C1C2 (stereo not given) gave an inhibition of -0.62%.
In the case of Cc1cc(/C=N/NC(N)=O)c(C)n1C1CCCCC1, the inhibition is reported as -15.2%.
Compound COc1cc(SC)ccc1C(=O)Nc1cc(C)ccn1 has an inhibition of 39%.
Brc1ccc(-c2nnc(-c3ccccc3)o2)o1 showed an inhibition of 35.5%.
For COCCCN(C(=O)CSCc1ccc(C)cc1)c1c(N)n(Cc2ccccc2)c(=O)[nH]c1=O, the inhibition was -5.5%.
With O=C(Nc1ncc([N+](=O)[O-])s1)C1COc2ccccc2O1 (stereo not given) the inhibition was 95.6% (active).
In the case of Cc1nc(N2CCCCC2)sc1C=O, the inhibition is reported as 1.41%.
Work on CNS(=O)(=O)c1ccc(NC(=O)Nc2ccc3c(c2)OCO3)cc1 yielded an inhibition of -9.35%.
With N#CCc1c(C#N)c(N)nc(N2CCCC2)c1C#N the inhibition was 0.98%.
CC(C)NC(=O)/C(C#N)=C\c1ccc(N(C)C)c(Br)c1 gave an inhibition of -4.03%.
COc1ccc(C2/C=C\CN(S(=O)(=O)c3cccs3)CC(=O)N2Cc2ccc(F)cc2)cc1 (stereo not given) was tested, and the inhibition was -0.424%.
C/C(=N/OC(=O)c1cccc(C(F)(F)F)c1)c1cnccn1 gave an inhibition of -12.8%.
Compound COc1cccc(NC(=O)COC(=O)/C=C/c2ccco2)c1 has an inhibition of -1.22%.
COc1cccc(C(=O)NNC(=O)c2cccc(F)c2)c1 showed an inhibition of -1.03%.
In the case of O=C(Nc1cccc([N+](=O)[O-])c1)c1ccc2c(c1)OCO2, the inhibition is reported as 59.1% (active).
Clc1ccc2c(c1)C1=C(C(c3ccncc3)O2)C(c2ccc(Br)cc2)n2ncnc2N1 (stereo not given) was tested, and the inhibition was -1.86%.
Cc1onc(C(=O)Nc2ccc3c(c2)OCO3)c1[N+](=O)[O-] was tested, and the inhibition was -9.15%.
Work on O=C(CSC(=S)N1CCOCC1)c1cc(Br)cc(Br)c1O yielded an inhibition of -4.17%.
In the case of Cc1cc(C(=O)N/N=C/c2ccc(N3CCOCC3)cc2)c(C)o1, the inhibition is reported as 84.5% (active).
Work on CCN1CCN(c2ccc(S(=O)(=O)N3CCCCC3)cc2NC(=O)c2cccc(NC(C)=O)c2)CC1 yielded an inhibition of -4.93%.
Compound CC(OC(=O)c1cc2ccccc2[nH]1)C(=O)N(C)c1ccccc1 (stereo not given) has an inhibition of -8.47%.
Work on CC(C)[C@@H]1NC(=O)c2cc([N+](=O)[O-])cc(I)c2NCCC[C@@H](C(=O)NC(CC(=O)O)C(N)=O)NC(=O)[C@H](CO)NC1=O (stereo not given in full) yielded an inhibition of 3.05%.
Cc1ccc(Nc2nc(C)cc(C)c2C(N)=O)cc1 was tested, and the inhibition was 5.13%.
Compound N#Cc1ccccc1NC(=O)c1ccc2c(c1)OCO2 has an inhibition of 0.633%.
Work on Cc1ccsc1C1C(C#N)=C(N)OC2=C1C(=O)CC(C)C2 (stereo not given) yielded an inhibition of -10.3%.
In the case of CC1CC(C)CN(CCC(=O)Nc2ccc3c(c2)CCC3)C1 (stereo not given), the inhibition is reported as 7.63%.
Compound COc1ccc2[nH]c(C(=O)Nc3ccccc3Cl)cc2c1 has an inhibition of -24.6%.
In the case of Cc1ccc(S(=O)(=O)N2CCCCC2)cc1NC(=O)c1cccnc1, the inhibition is reported as -12.3%.
C/C(=N\NC(=O)c1ccc(C)cc1)C1C(=O)c2ccccc2C1=O was tested, and the inhibition was 86.8% (active).
For CC(C)(C)c1cc(NC(=O)NN2CCOCC2)nn1-c1c(Cl)cc(Cl)cc1Cl, the inhibition was 1.46%.
With COc1ccc(/C=C2\SC(=O)N(CCC(=O)NCCCn3ccnc3)C2=O)cc1 the inhibition was -11.9%.
Compound COc1ccc(C(=O)O/N=C(\N)c2ccccn2)cc1[N+](=O)[O-] has an inhibition of -12%.
Compound COc1ccc(OC)c(S(=O)(=O)NCCC(C)C)c1 has an inhibition of 0.429%.
COc1ccc(N(CC(=O)NC2CCCC2)C(=O)CS(=O)CC(=O)Nc2ccc3c(c2)OCO3)cc1 (stereo not given) gave an inhibition of -16.6%.
CCCCn1c(N)c(N(CC(C)C)C(=O)CN(C)S(=O)(=O)c2ccc(F)cc2)c(=O)[nH]c1=O gave an inhibition of 2.26%.
O=C(Cn1c(=S)nc2ccccn21)N1CCc2ccccc2C1 showed an inhibition of 0.682%.
O=C(Nc1sc2c(c1-c1nc3ccccc3[nH]1)CCCC2)C1CC1 was tested, and the inhibition was -0.363%.
With Cc1ccc(N/C=C/C(=O)c2ccccc2)cc1C the inhibition was 88.8% (active).
With CNC(C)C#Cc1ccc2sc3cc(OC)c(OC)cc3c(=O)c2c1 (stereo not given) the inhibition was 70.5% (active).
Cc1ccc(NC(=O)c2sccc2C)cc1[N+](=O)[O-] showed an inhibition of 3.23%.
Work on O=C(NCc1ccccc1Cl)C1CCCN1S(=O)(=O)c1ccc(F)cc1 (stereo not given) yielded an inhibition of -7.31%.
Compound CCOc1ccc(C(O)Cn2c(=N)n(CCN3CCCCC3)c3ccccc32)cc1 (stereo not given) has an inhibition of 4.64%.
O=C(CCC(=O)c1cccs1)Nc1nc2ccccc2s1 showed an inhibition of -9.74%.
C=CCNC(=S)N1CCN(CCN=Cc2c(C)[nH]n(-c3ccc([N+](=O)[O-])cc3)c2=O)CC1 was tested, and the inhibition was 61.4% (active).
In the case of COc1ccc(C(=O)OCC(=O)Nc2ccc3[nH]c(=O)[nH]c3c2)c(OC)c1OC, the inhibition is reported as 2.13%.
Compound Cc1ccc(C(=O)NNC2=Nc3cc([N+](=O)[O-])ccc3OC2)cc1 has an inhibition of -6.4%.
Work on COC(=O)[C@@H](NC(=O)NCc1cccc(OC)c1)C(C)C yielded an inhibition of 0.612%.
Work on CCC1(CC)Cc2ccccc2-c2nc(CCl)[nH]c(=O)c21 yielded an inhibition of 1.95%.
In the case of O=C(OC1CCOC1=O)c1ccc(-c2nc3ccccc3s2)s1 (stereo not given), the inhibition is reported as 93.9% (active).
Compound C[C@@H]1CC[C@]2(O[C@@H](CCO)C[C@H](O)[C@H]2O)O1 has an inhibition of 1.7%.
With c1ccc2sc(NN=C3CCCC3)nc2c1 the inhibition was 72% (active).
With CC(=O)Nc1cccc(C(=O)OCC(=O)c2ccc3c(c2)OCO3)c1 the inhibition was 67.1% (active).
COC(=O)Cc1ccc(OCC(=O)NC2CCCC2)cc1 showed an inhibition of -7.77%.
With O=C(Nc1nc2ccc([N+](=O)[O-])cc2s1)c1ccncc1 the inhibition was 87.5% (active).
O=C(NCCCN1CCOCC1)c1cnn2c(-c3ccccc3)cc(-c3ccccc3)nc12 showed an inhibition of -0.117%.
For CC1(C)CC(=O)C(C2c3ccccc3S(=O)(=O)c3ccccc32)C(=O)C1, the inhibition was -0.512%.
CC(C)CN(Cc1c(O)ccc2c(=O)c(-c3ccccc3)coc12)CC(C)C gave an inhibition of -6.97%.
Work on O=C(N/N=C/c1ccc(OC(=O)c2ccccc2Cl)cc1)c1ccc(O)cc1 yielded an inhibition of 1.64%.
CC(OC(=O)c1ccc(NS(=O)(=O)c2ccc3[nH]c(=O)[nH]c3c2)cc1)C(=O)Nc1cccc(Cl)c1Cl (stereo not given) showed an inhibition of -9.53%.
O=C(Nc1ccccc1)c1cc2ccccc2[nH]1 was tested, and the inhibition was 72% (active).
O=C1/C(=C/c2cccs2)CCC1C1CCCC1 (stereo not given) was tested, and the inhibition was 80.6% (active).
C/C(=N\NC(=O)CC(C)C)c1c(C(F)(F)F)[nH]n(-c2nc3ccccc3s2)c1=O was tested, and the inhibition was 96.3% (active).
